Pf Dd2 inh: qHTS Primary assay for Inhibitors of Plasmodium falciparum Dd2 growth in vitro; P. falciparum Dd2 growth, SYBR Green, 72 h; Potency, µM (top dose mostly 28.9 µM), hits mostly inhibitors; 120,000 compounds, 4.3% hits; AID 1347417, 2020; active = well fitted inhibition curve with a large enough effect; also: nearly all actives have a fitted effect of over 65% in size
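Readout: SYBR Green fluorescence, 485 nm excitation, 535 nm emission, after ~16 h lysis at 37C. Before that, Dd2-infected red cells (2.5% hematocrit) grew 72 h with compound, 29 uM top final concentration.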
Each line names hits and unclear results; the compound was inactive in the other large screens. The full list was thinned out, with hits kept by preference.

O=C(Cc1ccccc1F)N1CCC(c2nc3c(nnn3Cc3ccc(F)cc3)c(=O)[nH]2)CC1	none
Cc1ccc(O)c(-c2n[nH]c3c2C(c2ccccc2F)N(Cc2ccco2)C3=O)c1 (configuration not stated)	Pf Dd2 inh 4.5µM
CCOC(=O)CC1(NC(=O)N2CCc3c(nc(-c4ccccc4)[nH]c3=O)C2)CCCCC1	none
O=C1c2c(nc(CNc3cccc(F)c3)n2Cc2ccccc2)NCCN1CCN1CCOCC1	none
CCC(C)S(=O)(=O)c1oc(-c2cccs2)nc1S(=O)(=O)c1ccccc1 (configuration not stated)	Pf Dd2 inh 13µM
C[S+](=O)([O-])c1ccc(-c2nccc3c(=O)cc(-c4cccnc4)oc23)cc1	none
O=C(NCc1cccc(F)c1)c1cc2c(s1)CCN(C(=O)c1ccccc1)C2	none
COc1cc(C2c3c(-c4cc(C)ccc4O)n[nH]c3C(=O)N2Cc2ccco2)cc(OC)c1OC (configuration not stated)	none
CCOc1ccc(C(=O)N2CCCC(n3cc(-c4nc(C5CC5)no4)nn3)C2)cc1 (configuration not stated)	none
Cc1nc(-c2ccco2)cc([C@H]2CN3CC[C@H]2C[C@@H]3CNC(=O)c2ccccc2)n1	none
COC[C@@H]1CNC[C@H]1c1nc(C)no1	none
COc1ccc(F)c(F)c1CN1CCC2(CCNCC2)C1	none
COC(=O)c1cccc(NC(=O)c2cnc(-c3ccc(F)cc3)nc2-c2ccncc2)c1	none
CCCc1cc(C(=O)NCCc2nc(-c3ccccn3)no2)n[nH]1	none
CCCS(=O)(=O)NC[C@H]1C[C@@H]2CCN1C[C@@H]2c1cc(-c2ccccc2Br)nc(C)n1	none
CS(=O)(=O)c1ccc(CC(=O)N2CCc3n[nH]c(=O)n3CC2)cc1	none
CCC(CC)C(=O)NCCc1noc(C)n1	none
CN1CCCC2(Cc3ccccc3CN(C(=O)Cc3ccc(O)cc3)C2)C1 (configuration not stated)	none
O=C(c1ccc2cc[nH]c2c1)N1CCC(N2C(=O)C3(CCCCC3)C2c2ccncc2)CC1 (configuration not stated)	Pf Dd2 inh 7.08µM
O=C(Cc1ccsc1)N1CCN(C(=O)c2nnn3c2COC(c2ccccc2)C3)CC1 (configuration not stated)	none
Cc1cccc(C(=O)N2CCC(N3C(=O)C4(CCCCC4)C3c3ccncc3)CC2)c1 (configuration not stated)	Pf Dd2 inh 6.31µM
Cc1c(Cl)cccc1NC(=O)c1cnc(-c2ccccc2)nc1-c1ccncc1	none
c1ccc(Nc2cc3c(cn2)CN(Cc2cnc[nH]2)CCN3)cc1	none
Cc1ccc(Cl)cc1N1CCN(CCCNC(=O)c2ccc3nc(N4CCCCC4)sc3c2)CC1	none
COc1cccc(CNC(=O)CN2CCCc3nc(C4CC4)ncc3C2=O)c1OC	none
COc1ccccc1CNC(=O)C1CCN(c2cc(C(F)(F)F)nc(C)n2)CC1	none
Cc1noc(-c2ccc(OC3CN(C(=O)NC4CCCCC4)C3)cc2)n1	none
COc1cccc(-c2nc3cnccn3c2NCCC(=O)Nc2cccc(Cl)c2)c1	none
COc1ccccc1Oc1ncccc1CNC(=O)c1ccccc1SC	none
c1ccc(-c2cnc([C@@H]3COCCN3Cc3cccnc3)[nH]2)cc1	none
CCOc1ccc(-c2cc3c(=O)n(CCNC(=O)c4ccc(OC)cc4)ccn3n2)cc1	none
CCOc1ccc(C(=O)Nc2c(C(=O)N3CCN(c4ccccc4F)CC3)oc3ccccc23)cc1	none
Cc1nn(C)c2nc(N3CCC(C#N)(c4ccccc4)CC3)sc12	none
O=C(NC1CCC(O)CC1)c1ccc(-c2ncc3cnc(-c4ccccc4)cn23)cc1 (configuration not stated)	none
COc1ccc(CCC(=O)N2[C@H]3CC[C@@H]2c2cnc(-c4ccccc4)nc2C3)cc1	none
CC(=O)N1CCC(N[C@H]2C[C@@H](Cc3cc(CN4CCCCC4)on3)C2(C)C)CC1	none
Cc1ccccc1COC1CN(C(=O)C2CC(=O)N(C(C)(C)C)C2)C1 (configuration not stated)	none
COCCOC1CCN(C(=O)COc2ccccc2)CC1	none
Cc1ccc(C(=O)N2CCc3sc(C(=O)NC(C)c4ccccc4)cc3C2)cc1 (configuration not stated)	Pf Dd2 inh 7.1µM
CCCC1=Nc2cc(C(=O)NCCc3ccc(OC)cc3OC)ccc2Sc2ccccc21	none
CS(=O)(=O)c1ccc(CN2CC[C@@H](c3ccc4ccccc4c3)[C@H](O)C2)cc1	none
NC(=O)c1cccnc1N1CCC2(CC1)CC(C(=O)O)N(C(=O)C1CC1)C2 (configuration not stated)	none
O=C(c1ccc(F)c(F)c1)N1CCC[C@H]1c1nc(-c2ccccc2Cl)no1	none
CN(Cc1ccccc1)Cc1cn(C[C@H]2CC3CCN2C[C@@H]3C(=O)NCc2ccc(F)cc2)nn1 (some centres not stated)	Pf Dd2 inh 10µM
COc1ccc(-n2ncc(C(=O)Nc3ccc4c(c3)OCO4)c2C2CCN(C(=O)OC(C)(C)C)CC2)cc1	Pf Dd2 inh 6.3µM
COc1ccc(C)cc1NC(=O)Cn1ccn2nc(-c3ccc(F)cc3)c(CO)c2c1=O	none
Cc1ccc(-c2nnc(Nc3ccc(F)cc3)c3ccccc23)cc1S(=O)(=O)N1CCN(C)CC1	Pf Dd2 inh 10µM
COc1ccc(NC(=O)CC2C(=O)N(c3ccc(OC)cc3)C(=O)N2C2CCCCC2)cc1 (configuration not stated)	none
OCc1cc2n(n1)CCCN(Cc1cccc(OCc3ccccn3)c1)C2	none
COCCN1C(=O)c2cccn2CC1CNC(=O)c1ccc2ncccc2c1 (configuration not stated)	none
COCc1cn(C[C@H]2C[C@@H](NC(=O)C(C)C)[C@H](O)[C@@H]2O)nn1	none
OCC1(CC2CC2)CCCN(Cc2cccc(OCc3ccccn3)c2)C1 (configuration not stated)	Pf Dd2 inh 5.6µM
c1ncc(CN2CC(Oc3ccc4c(c3)OCO4)C2)s1	none
CC(=O)NCCNC(=O)[C@H]1CN2CCC1C[C@@H]2Cn1cc(CN(C)Cc2ccccc2)nn1 (some centres not stated)	none
c1ccc(CNc2nc3ccccc3c3nc(-c4ccccc4)nn23)cc1	Pf Dd2 inh 8.91µM
COc1ccccc1Nc1cnc2ccc(-c3ccccc3OC)nn12	none
COc1ccc(OC)c(CNC(=O)c2nnn3c2COC(c2ccc(Cl)cc2)C3)c1 (configuration not stated)	none
N#Cc1ccc(CN2C[C@@H](CO)[C@H](NC(=O)c3ccccc3)C2)cc1	none
CCN(CC)C(=O)C(C)[C@@H]1CC[C@@]2(C)Cc3sc(NC(=O)C4CC4)nc3[C@@H](C)[C@@H]2[C@H]1O (some centres not stated)	none
CC(C)(C)C(Cn1ccnc1)NC(=O)c1cc(COc2ccc3c(c2)CCCC3)on1 (configuration not stated)	Pf Dd2 inh 8.9µM
Cc1nc(-c2ccco2)cc([C@H]2CN3CC[C@H]2C[C@@H]3CNCC2CCCCC2)n1	Pf Dd2 inh 3.16µM
CCN(CC)C(=O)N1CCCC1c1noc(COc2ccc(F)cc2)n1 (configuration not stated)	none
CCOCCCNC(=O)C(c1ccccc1)N1Cc2ccccc2C1=O (configuration not stated)	none
COc1ccccc1CCNC(=O)C1CC(=O)N(c2n[nH]c3cccc(F)c23)C1 (configuration not stated)	none
CCOC(=O)c1c(C)oc2nc(C)nc(Nc3cc(C)ccc3OC)c12	none
CNC(=O)N1CCC(C2CCN(C(=O)CCCc3ccccc3)C2)CC1 (configuration not stated)	none
COCCNC(=O)[C@H]1C[C@H](Oc2ccccc2)CN1Cc1sccc1C	none
CC(C)CCNC(=O)c1cnc2n1CCN(Cc1ccccc1Cl)CC2	none
COc1nccc(N2CCC(CC(=O)N3CCN(C4CCCCC4)CC3)CC2)n1	none
O=C(c1cccc(Cl)c1)N1CCC(N(Cc2ccccc2)C2CCOCC2)CC1	Pf Dd2 inh 5µM
CCCN[C@H]1C[C@@H](Cc2cc(COc3ccccc3)on2)C1(C)C	none
Cc1noc(C)c1Cc1ccc(C(=O)N2[C@H]3CC[C@@H]2c2cnc(-c4ccccc4)nc2C3)o1	Pf Dd2 inh 0.63µM
CCNC(=O)N1[C@H]2CC[C@@H]1c1cnc(-c3ccccc3)nc1C2	none

Bioassay records: PubChem BioAssay, National Center for Advancing Translational Sciences (NCATS)
